According to PubChem BioAssay (Tox21):
Values without a mark were called inactive. Records with an inconclusive call do not appear. A call without a number means that no potency is given here. Calls of active or inactive are those of the source. Unless noted, the call rests on the fitted dose curve; in most records, active means well fitted curve in the direction sought with a large enough effect in the repeat runs; inconclusive means weak or mixed curves; inactive means no such curve, though single readings can be large; an effect the other way counts as inactive or inconclusive.

What was measured:
[1] = qHTS assay to identify small molecule antagonists of the estrogen related receptor (ERR) signaling pathway from Tox21 library - cell viability counter screen (AID 1224834); further: nearly all actives have a fitted effect of over 30% in size
Outline: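 ERR reporter cells were plated 6 h before compound addition, then exposed to test compounds in DMSO for 17.5 h at 37 C. Viability was read as CellTiter-Fluor fluorescence after a 30-minute incubation at 37 C.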

[2] = target: Luciferin 4-monooxygenase (Photinus pyralis) (UniProt P08659); test: qHTS assay to identify small molecule inhibitors of firefly luciferase (AID 1224835); further: nearly all actives have a fitted effect of over 25% in size
Outline: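 Quantitative HTS format; KM concentrations of both substrates. Purified P. pyralis FLuc activity quantified from luminescence images.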

[3] = qHTS assay to identify small molecule agonists of the constitutive androstane receptor (CAR) signaling pathway - cell viability counter screen (AID 1224836); further: nearly all actives have a fitted effect of over 45% in size
Outline: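 Cells were seeded and incubated 4 hrs. Compounds were added across 15 concentrations together with PK11195 at 0.75 uM final. Plates were incubated 23 hrs at 37 C. CellTiter-Fluor was added and fluorescence measured.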

[4] = qHTS assay to identify small molecule antagonists of the constitutive androstane receptor (CAR) signaling pathway - cell viability counter screen (AID 1224837); further: nearly all actives have a fitted effect of over 45% in size
Outline: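 HepG2 cells stably expressing hCAR and a CYP2B6-2.2kb reporter were plated and pre-incubated 4 hr at 37 C/5% CO2, then given compounds at 15 concentrations plus 50 nM CITCO (final). After 23 hr, viability was read by CellTiter-Fluor fluorescence.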

[5] = target: Nuclear receptor subfamily 1 group I member 3 (Homo sapiens) (UniProt Q14994); test: qHTS assay to identify small molecule antagonists of the constitutive androstane receptor (CAR) signaling pathway (AID 1224838); further: nearly all actives have a fitted effect of over 40% in size
Outline: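 HepG2 cells stably co-transfected with hCAR and a CYP2B6-2.2kb luciferase reporter were seeded 4 h before compound addition at 15 concentrations. Cells were stimulated with 50 nM CITCO (final) for 24 h at 37 C; luciferase luminescence was then read.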

[6] = target: Nuclear receptor subfamily 1 group I member 3 (Homo sapiens) (UniProt Q14994); test: qHTS assay to identify small molecule agonists of the constitutive androstane receptor (CAR) signaling pathway (AID 1224839);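 further: HepG2 cells stably carrying human CAR and a CYP2B6 luciferase reporter; nearly all actives have a fitted effect of over 15% in size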
Outline: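 Cells were plated and incubated 4 hrs, then dosed with compounds at 15 concentrations. PK11195 was added to 0.75 uM final. After 24 hrs at 37 C, luciferase luminescence was measured.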

[7] = qHTS assay to identify small molecule antagonists of the estrogen related receptor signaling pathway with the pleiotropic PPARgamma coactivator (PGC) from Tox21 10K library - cell viability counter screen (AID 1224840; active means well fitted cell-killing curve with a large enough effect in the repeat runs, not every such curve was filed as active; further: nearly all actives have a fitted effect of over 40% in size)
Outline: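 PGC/ERR cells were seeded at 2,000 cells/well and left 6 hours at 37 C/5% CO2 before pin-tool addition of compounds in DMSO. After 17.5 hours at 37 C, CellTiter-Fluor was added and fluorescence read 30 minutes later.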

[8] = qHTS assay to identify small molecule antagonists of the estrogen related receptor signaling pathway with the pleiotropic PPARgamma coactivator (PGC) from Tox21 10K library (AID 1224841; call rule not given here; further: actives are mostly falling curves and most rising ones were filed inactive; nearly all actives have a fitted effect of over 50% in size)
Outline: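 PGC/ERR reporter cells were seeded at 2,000 cells/well and held 6 hours at 37 C/5% CO2 before pin-tool addition of compounds in DMSO. After 18 hours at 37 C, One-Glo was added and luminescence read after 30 minutes at room temperature.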

[9] = qHTS assay to identify small molecule agonists of the estrogen related receptor signaling pathway with the pleiotropic PPARgamma coactivator (PGC) from Tox21 10K library (AID 1224842); further: nearly all actives have a fitted effect of over 15% in size
Outline: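 PGC/ERR reporter cells (NTP line) were seeded 2,000 per well, rested 6 h at 37 C/5% CO2, then pin-dosed with compounds in DMSO for 18 h at 37 C; luciferase read by One-Glo luminescence after 30 min at room temperature.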

[10] = qHTS assay to identify small molecule agonists of the hypoxia (HIF-1) signaling pathway - cell viability counter screen (AID 1224844; calls by dose curve; further: nearly all actives have a fitted effect of over 50% in size)
Outline: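 HRE-bla ME-180 cells in medium with 0.5% dialyzed FBS were preincubated 5 hrs at 37C, exposed to compounds for 17 hrs, then viability was read as CellTiter-Glo luminescence after 30 min at room temperature, in the reporter wells.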

[11] = qHTS assay to identify small molecule agonists of H2AX (AID 1224845; active means well fitted activation curve with a large enough effect in the signal ratio in the repeat runs, not every such curve was filed as active; the % refers to the signal ratio; further: potency means the concentration at half of the fitted maximal effect)
Outline: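 Wild-type CHO-K1 cells plated overnight, then exposed 3 hr at 37C to compounds at 15 concentrations (0.76% DMSO). Lysed, then HTRF anti-pH2AX(S139)-cryptate/anti-H2AX-d2 detection after 24 hr at room temperature; emissions 665 and 620 nm.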

[12] = qHTS assay to identify small molecule agonists of the hypoxia (HIF-1) signaling pathway (AID 1224846; active means well fitted activation curve with a large enough effect in the signal ratio in the repeat runs, not every such curve was filed as active; the % refers to the signal ratio)
Outline: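 HRE-bla ME-180 cells (beta-lactamase reporter under hypoxia response element) were plated at 2,000 cells/well in medium with 0.5% dialyzed FBS, rested 5 hrs, then given compounds in DMSO for 17 hrs at 37C, 5% CO2. Reporter induction was read with CCF4-AM FRET substrate.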

[13] = qHTS assay to identify small molecule agonists of H2AX - cell viability counter screen (AID 1224847; calls by dose curve; further: top concentration of the series differs between compounds; nearly all actives have a fitted effect of over 30% in size)
Outline: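 Cytotoxicity counter screen in wild-type CHO-K1 cells: a 3 hr compound treatment at 37C across 15 concentrations, followed by CellTiter-Glo luminescence to gauge viable cells.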

[14] = qHTS assay to identify small molecule antagonists of the estrogen related receptor (ERR) signaling pathway from Tox21 library (AID 1224848); further: nearly all actives have a fitted effect of over 50% in size
Outline: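 Screening used an ERR reporter line supplied by NTP, exposed for 18 h at 37 C to library compounds delivered in DMSO. Signal was luciferase luminescence developed with ONE-Glo at room temperature for 30 min.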

[15] = qHTS assay to identify small molecule agonists of the estrogen related receptor (ERR) signaling pathway from Tox21 library (AID 1224849; calls by dose curve; further: nearly all actives have a fitted effect of over 15% in size); settings: ERR reporter cell line, ONE-Glo luciferase, 18 h; at 92.4 µM (top of the series) unless noted
Outline: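 ERR reporter cell line (NTP) seeded, rested 6 h at 37 C/5% CO2, then pinned with Tox21 compounds in DMSO. After 18 h at 37 C, ONE-Glo luciferase luminescence was read following 30 min at room temperature.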

[16] = qHTS RealTime-Glo MT Cell Viability Assay in HepG2 cells - 24 hour (AID 1224867); further: nearly all actives have a fitted effect of over 50% in size
Outline: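 Tox21 10K library screened in qHTS format on HepG2 cells carrying RealTime-Glo reagents. Compounds were added after a 5 h preincubation, and the luminescent signal from continuous culture was measured repeatedly during 40 h treatment.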

[17] = qHTS RealTime-Glo MT Cell Viability Assay in HEK293 cells - 32 hour (AID 1224868); further: nearly all actives have a fitted effect of over 50% in size; further: potency means the concentration at half of the fitted maximal effect
Outline: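 Luminescence generated by NanoLuc from substrate produced by living HEK293 cells served as the viability signal. Each value reflects the reading at its stated time point during continuous 40 h compound exposure at 37 C.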

[18] = A CellTox Green Cytotoxicity Assay to monitor cytotoxicity in HEK293 cells - 0 hour (AID 1224869); further: nearly all actives have a fitted effect of over 50% in size; further: potency means the concentration at half of the fitted maximal effect
Outline: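 HEK293 cells premixed with CellTox Green dye were seeded at 600 cells/well and left 5 h at 37 C/5% CO2 before pin transfer of 23 nL compound in DMSO. Fluorescence from dye bound to dead-cell DNA was read during 40 h treatment.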

[19] = qHTS RealTime-Glo MT Cell Viability Assay in HepG2 cells - 40 hour (AID 1224870); further: nearly all actives have a fitted effect of over 50% in size
Outline: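 HepG2 cells mixed with RealTime-Glo MT reagents (NanoLuc plus cell-permeant prosubstrate) were seeded at 600 cells/well, incubated 5 h at 37 C/5% CO2, then pinned with compounds in DMSO; nonlytic luminescence tracked viability during 40 h treatment.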

[20] = target: Thyrotropin receptor (Homo sapiens) (UniProt P16473); test: qHTS assay to identify small molecule agonists of the thyroid stimulating hormone receptor (TSHR) signaling pathway (AID 1224843; calls by dose curve; further: nearly all actives have a fitted effect of over 45% in size)
Outline: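 Cell line HEK293 with TSHR; density 800/well. Exposure 30 min RT. Readout HTRF cAMP (cAMP-d2/anti-cAMP-cryptate), 1 h RT before reading.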

Luciferin 4-monooxygenase (Photinus pyralis), sequence (P08659 whole entry, looked up): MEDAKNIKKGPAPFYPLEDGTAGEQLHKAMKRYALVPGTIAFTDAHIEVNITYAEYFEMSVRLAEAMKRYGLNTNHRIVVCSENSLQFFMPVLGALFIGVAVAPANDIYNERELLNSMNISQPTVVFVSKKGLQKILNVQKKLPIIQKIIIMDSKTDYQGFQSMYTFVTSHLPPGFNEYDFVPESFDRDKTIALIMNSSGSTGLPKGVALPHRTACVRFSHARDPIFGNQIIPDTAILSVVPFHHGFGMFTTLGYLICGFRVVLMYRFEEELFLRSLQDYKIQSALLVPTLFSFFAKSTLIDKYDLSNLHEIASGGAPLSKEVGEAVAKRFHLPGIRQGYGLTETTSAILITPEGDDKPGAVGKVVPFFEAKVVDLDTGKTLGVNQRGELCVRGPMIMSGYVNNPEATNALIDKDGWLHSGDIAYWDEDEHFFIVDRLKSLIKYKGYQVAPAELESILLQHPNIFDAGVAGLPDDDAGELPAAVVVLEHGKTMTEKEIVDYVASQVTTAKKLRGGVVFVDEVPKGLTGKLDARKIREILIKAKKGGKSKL
Nuclear receptor subfamily 1 group I member 3 (Homo sapiens), sequence (Q14994 whole entry, looked up): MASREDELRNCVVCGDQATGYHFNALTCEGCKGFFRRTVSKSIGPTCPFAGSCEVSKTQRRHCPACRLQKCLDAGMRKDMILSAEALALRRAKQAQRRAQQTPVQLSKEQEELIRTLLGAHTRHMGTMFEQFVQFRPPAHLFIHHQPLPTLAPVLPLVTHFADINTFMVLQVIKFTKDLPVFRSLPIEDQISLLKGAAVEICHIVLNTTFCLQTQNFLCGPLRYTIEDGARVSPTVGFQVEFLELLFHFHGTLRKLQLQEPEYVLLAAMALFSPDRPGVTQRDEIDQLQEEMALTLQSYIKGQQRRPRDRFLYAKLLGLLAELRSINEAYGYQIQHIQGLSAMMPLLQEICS
Thyrotropin receptor (Homo sapiens), sequence (P16473 whole entry, looked up): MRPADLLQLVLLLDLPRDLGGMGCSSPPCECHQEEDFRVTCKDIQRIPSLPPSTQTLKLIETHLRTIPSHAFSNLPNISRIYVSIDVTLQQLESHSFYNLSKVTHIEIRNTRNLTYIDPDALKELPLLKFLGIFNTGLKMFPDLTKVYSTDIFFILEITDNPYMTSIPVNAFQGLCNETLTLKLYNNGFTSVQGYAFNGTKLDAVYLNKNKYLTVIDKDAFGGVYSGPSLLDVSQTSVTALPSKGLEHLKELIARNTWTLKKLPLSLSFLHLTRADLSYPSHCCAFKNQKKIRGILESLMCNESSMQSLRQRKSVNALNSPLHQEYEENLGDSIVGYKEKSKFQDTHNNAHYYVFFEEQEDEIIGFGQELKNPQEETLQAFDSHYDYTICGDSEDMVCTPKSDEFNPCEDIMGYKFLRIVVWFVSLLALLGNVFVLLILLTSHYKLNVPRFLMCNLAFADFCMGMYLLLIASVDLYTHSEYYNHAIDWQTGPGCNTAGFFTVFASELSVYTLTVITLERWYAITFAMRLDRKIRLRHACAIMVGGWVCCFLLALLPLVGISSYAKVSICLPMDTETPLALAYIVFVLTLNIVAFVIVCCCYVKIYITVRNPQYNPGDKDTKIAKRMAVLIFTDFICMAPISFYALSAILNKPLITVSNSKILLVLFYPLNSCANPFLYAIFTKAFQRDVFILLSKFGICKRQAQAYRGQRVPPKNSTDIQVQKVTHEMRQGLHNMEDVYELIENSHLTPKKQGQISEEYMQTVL

Structure (SMILES)	Potency [1]	Potency [2]	Potency [3]	Potency [4]	Potency [5]	Potency [6]	Potency [7]	Potency [8]	Potency [9]	Potency [10]	Potency [11]	outcome [12]	Potency [13]	Potency [14]	activity change, positive = activation [15]	Potency [16]	Potency [17]	Potency [18]	Potency [19]	Potency [20]
COC(=O)c1sccc1S(N)(=O)=O	inactive	inactive	inactive	inactive	inactive	inactive	inactive	inactive	inactive	inactive	inactive	inactive	inactive	inactive	0.3%	inactive	inactive	inactive	inactive	–
CN1C(CSCC(F)(F)F)Nc2cc(Cl)c(S(N)(=O)=O)cc2S1(=O)=O (stereo unspecified)	inactive	inactive	inactive	inactive	inactive	inactive	inactive	–	inactive	inactive	inactive	inactive	inactive	–	-16.7% [at 42.5 µM]	inactive	19 µM (active)	inactive	–	inactive
CC(C)Cc1ccc(CC(=O)O)cc1	inactive	inactive	inactive	inactive	inactive	inactive	inactive	inactive	inactive	inactive	inactive	inactive	–	inactive	-10.3% [at 42.5 µM]	–	inactive	–	inactive	–
CCO[Si](C)(CCCOCC1CO1)OCC (stereo unspecified)	inactive	inactive	inactive	inactive	inactive	inactive	inactive	inactive	inactive	inactive	inactive	inactive	inactive	inactive	0.152%	inactive	inactive	–	inactive	inactive
O=C(c1ccccc1)C1CCC1	inactive	inactive	inactive	inactive	inactive	inactive	inactive	–	–	inactive	inactive	inactive	inactive	–	–	inactive	inactive	38.9 µM (active)	–	inactive
Cc1cn([C@H]2C[C@H](F)[C@@H](CO)O2)c(=O)[nH]c1=O	inactive	inactive	inactive	inactive	inactive	inactive	inactive	–	–	inactive	0.0438 µM (active)	inactive	inactive	–	–	inactive	inactive	inactive	inactive	inactive
CC[C@@H](CO)NCCN[C@@H](CC)CO	inactive	inactive	inactive	inactive	inactive	inactive	inactive	inactive	inactive	inactive	inactive	–	inactive	inactive	0.599% [at 42.5 µM]	inactive	–	inactive	inactive	inactive
O=S(=O)(O)CO	inactive	inactive	inactive	inactive	inactive	inactive	inactive	–	–	inactive	inactive	inactive	inactive	–	–	inactive	inactive	inactive	–	inactive
CC(CO)(CO)C(=O)O	inactive	inactive	inactive	inactive	inactive	inactive	inactive	inactive	inactive	inactive	inactive	inactive	inactive	inactive	-0.0649%	inactive	inactive	inactive	inactive	–
ClC1=C(Cl)C1(Cl)Cl	inactive	inactive	inactive	inactive	inactive	inactive	inactive	inactive	inactive	–	inactive	inactive	–	inactive	7.16%	inactive	inactive	–	inactive	inactive
CC(C)C(=O)OCCOc1ccccc1	inactive	inactive	inactive	inactive	inactive	inactive	inactive	–	–	inactive	inactive	inactive	inactive	–	–	inactive	inactive	inactive	inactive	–
FC(F)(F)C(F)(F)C(F)(F)C(F)(F)CCI	inactive	inactive	inactive	inactive	inactive	inactive	inactive	–	–	inactive	inactive	inactive	–	–	–	inactive	inactive	inactive	inactive	inactive
CC(C)(O)c1coc(S(=O)(=O)NC(=O)Nc2c3c(cc4c2CCC4)CCC3)c1	inactive	inactive	inactive	inactive	inactive	inactive	inactive	–	–	inactive	inactive	inactive	inactive	–	–	inactive	inactive	inactive	inactive	inactive
CCSC(=O)N(CC)CC	inactive	inactive	inactive	inactive	inactive	inactive	inactive	–	–	inactive	inactive	inactive	–	–	–	inactive	inactive	–	–	–
CC(C)c1ccc(C(=O)N=C(N)N)cc1S(C)(=O)=O	inactive	inactive	inactive	inactive	inactive	inactive	inactive	–	–	inactive	inactive	–	inactive	–	–	inactive	–	inactive	inactive	inactive
CCC(C)(C)C(=O)O	inactive	inactive	inactive	inactive	inactive	inactive	inactive	–	–	inactive	inactive	inactive	inactive	–	–	inactive	–	inactive	–	–
